Unmarked numbers belong to inactive results. How the calls were made is not given here.

The term inhibition denotes the percentage by which the read-out fell short of the control.

For the experiment, the target named is Pantothenate synthetase (Mycobacterium tuberculosis (strain ATCC 25618 / H37Rv)) (UniProt P9WIL5). In words: Coupled enzyme confirmation of inhibitors against recombinant Mtb PanC (AID 375).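 Further: 0% = full reaction with vehicle and 100% = no enzyme background.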 Particulars: coupled enzyme assay; at 10 µM, hits give high values.
Sequence of Pantothenate synthetase (Mycobacterium tuberculosis (strain ATCC 25618 / H37Rv)) (P9WIL5 whole entry, looked up): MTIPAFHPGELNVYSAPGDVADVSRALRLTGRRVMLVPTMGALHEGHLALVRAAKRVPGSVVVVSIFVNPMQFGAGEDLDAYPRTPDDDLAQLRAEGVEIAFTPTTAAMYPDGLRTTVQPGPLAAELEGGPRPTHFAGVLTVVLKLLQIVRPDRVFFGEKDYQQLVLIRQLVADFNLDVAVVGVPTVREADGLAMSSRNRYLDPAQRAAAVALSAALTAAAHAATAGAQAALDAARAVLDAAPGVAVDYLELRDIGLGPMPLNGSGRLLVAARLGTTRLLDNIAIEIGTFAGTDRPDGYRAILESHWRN
Turning to `Cc1nnc(NC2CCCCC2)[nH]c1=O`, the inhibition is 3%.

For `COc1ccc(OCC(=O)N2CCN(C(=O)c3cccs3)CC2)cc1`, the inhibition was 5%.

Regarding `O=C(Cn1nc(-c2ccc3c(c2)OCCO3)ccc1=O)Nc1ccc(N2CCOCC2)cc1`, the inhibition is 0%.

With `CN(C)S(=O)(=O)c1ccc(C(=O)N2CCC(c3nc4ccccc4o3)CC2)cc1`, the inhibition was 5%.

`COc1ccccc1NC(=O)C1=C(C)Nc2nc(CCCO)nn2C1c1cccnc1` (centres undefined): the inhibition is 1%.

In the case of `O=C(c1ccccc1)c1coc2ccc(O)c(CN3CCOCC3)c12`, the inhibition is 4%.

With `COc1ccc(C2CC(c3ccco3)n3ncnc3N2)cc1` (centres undefined), the inhibition was 4%.

In the case of `CCN(CC)C(=O)Oc1ccccc1NC(C)=O`, the inhibition is 1%.

Regarding `CCC1Cc2c(nc3c4c(nc(N5CCOCC5)c(C#N)c24)NC(C)=N3)O1` (centres undefined), the inhibition was 0%.

In the case of `CN(Cc1ccccc1)C(=O)c1ccc2c(c1)OCO2`, the inhibition is 0%.

With `C1CNCCNCCNCCN1`, the inhibition is 0%.

As to `O=C(COc1ccccc1)Nc1nc2ccccc2[nH]1`, the inhibition was 0%.

Turning to `O=S(=O)(NCc1cn2ccsc2n1)c1ccc2c(c1)OCCO2`, the inhibition is 0%.

For the compound `Cc1nc2cc(Cl)ccc2n1CCO`, the inhibition was 2%.

In the case of `CC(=O)NCCn1ccc2ccccc21`, the inhibition was 0%.

Consider `CC(=O)c1ccccc1NS(=O)(=O)c1c(C)nn(-c2ccccc2)c1C`, for which the inhibition is 0%.

As to `CCS(=O)(=O)CCn1c([N+](=O)[O-])cnc1C`, the inhibition was 7%.

In the case of `CC(Oc1ccccc1)C(=O)Nc1ccc(S(=O)(=O)NCC2CCCO2)cc1` (centres undefined), the inhibition was 1%.

`Cc1ccc2c(c1)N(CC(=O)Nc1ccc3c(c1)OCCO3)C(=O)CO2`: the inhibition was 0%.

The values above are taken from PubChem BioAssay.
